Rows were chosen to be rich in hits. Some 4.7% of all compounds tested hit in one or more screens of this group.
RecA intein inh = blocks M. tuberculosis RecA intein splicing; P9WHJ3; cell-free RecA intein splicing, fluorescence; inhibition, % (no concentration beside the values); 290,000 tested, 0.75% active; AID 2221; in the data active means inhibition above about 30%;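 further: 0% = vehicle wells and 100% = reference inhibitor control wells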
GDH-TPI inh = inhibits GDH-TPI coupling enzymes, artifact for Mtb FBA screen; GDH-TPI coupled enzyme counterscreen, NADH absorbance; inhibition, % at 4.8 µM; 360,000 tested, 1.2% active; AID 588335;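 further: 0% = DMSO wells and 100% = wells lacking the enzyme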
CCHF vOTU inh-1 = blocks the CCHF virus ovarian tumor domain protease; CCHFV vOTU protease, Pep-AMC fluorescence; 370,000 tested, 0.55% active; inhibition, % at 11.5 µM; further: 0% = vehicle wells with enzyme and 100% = no enzyme wells
VHR inh abs = inhibitors of human VHR1 phosphatase (DUSP3) | P51452 | recombinant VHR phosphatase, pNPP absorbance | inhibition, % at 13.3 µM | 290,000 tested, 0.52% active | AID 1654; in the data active means inhibition above about 50%
Mtb FBA inh = Mtb fructose-bisphosphate aldolase inhibition. inhibition, % at 1 µM. P9WQA3. purified M. tuberculosis FBA, fluorescence read-out. 360,000 tested, 2.3% active; in the data active means inhibition above about 27%;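 further: 0% = vehicle and 100% = reference inhibitor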
SARS 3CLpro inh = SARS-CoV 3CLpro protease inhibition. P0C6X7. recombinant SARS-CoV 3CLpro, quenched FRET peptide cleavage. inhibition, % at 6 µM. 290,000 tested, 0.14% active. AID 1706; in the data active means inhibition above about 12%
CCHF vOTU inh-2 = CCHFV vOTU protease inhibition, confirmation; shares compounds with CCHF vOTU inh-1; Recombinant CCHFV vOTU, Pep-AMC fluorescence; inhibition, % at 11.5 µM; 1,900 tested, 17% active
* hit, by the source's call; x = no result given. Unless noted, no stated cut-off is given here; in the data, active means inhibition above about 30%; inactive means the rest.

SMILES	RecA intein inh	GDH-TPI inh	CCHF vOTU inh-1	VHR inh abs	Mtb FBA inh	SARS 3CLpro inh	CCHF vOTU inh-2
COCCn1c(=S)[nH]c2cc(C(=O)NCc3ccc(F)cc3)ccc2c1=O	x	19	-6	x	4	x	x
O=C(C1CCC(C(=O)N2CCc3ccccc32)CC1)N1CCc2ccccc21 (configuration not stated)	-1	10	5	2	0	1	x
c1ccc2c(c1)CCN(c1nc3ccccc3n3cnnc13)C2	1	4	-1	29	5	-2	x
CCc1cccc(N(C(=O)c2csnn2)C(C(=O)NC2CCCCC2)c2ccncc2)c1 (configuration not stated)	2	6	7	12	1	1	x
CC(=O)c1ccc(OCc2c(-c3ccccc3)nnn2CC(=O)NS(=O)(=O)c2ccc(C)cc2)cc1	x	12	6	x	3	x	x
O=C(NCCO)C(=O)Nc1cc2c3c(c1)CCC(=O)N3CCC2	-2	6	10	-3	0	-4	x
C=C1C(=O)C23C(O)C1CCC2C12COC3(O)C(O)C1C(C)(C)CCC2O (configuration not stated)	x	6	-7	x	2	x	x
Cc1ccc(/C=C(\CCC(=O)O)c2nc3ccccc3s2)cc1[N+](=O)[O-]	11	34*	31*	-7	-3	6	21
O=C(Nc1ccc(O)cc1C(=O)O)c1ccc(NC(=O)c2ccco2)cc1	x	10	37*	x	2	x	-3
COCC(=O)N(C)[C@H]1C[C@H]2c3[nH]c4cccc(-c5cccc(F)c5)c4c3CCN2C(=O)[C@H]1[C@H](C)O	x	x	-15	x	x	x	x
Cc1ccc(C)c(NC(=O)C(C)N2C(=O)c3ccccc3C2=O)c1 (configuration not stated)	-1	3	6	6	1	-1	x
COc1ccccc1CNC(=O)C1CCC(CNc2c(N3CCC(C)CC3)c(=O)c2=O)CC1 (configuration not stated)	-1	-4	31*	8	1	-1	-6
CCN(CC)c1ccc(-c2sc(Nc3ccccc3)n[n+]2-c2ccc(F)cc2)cc1	-41	17	20	-26	14	-3	x
O=C(OCC(=O)C12CC3CC(CC(C3)C1)C2)c1ccc(O)cc1	x	10	7	x	1	x	x
O=C(Cn1nnc(-c2cccc(C(F)(F)F)c2)n1)NNS(=O)(=O)c1cccc(C(F)(F)F)c1	x	-3	32*	18	0	9	-6
O=C(O)c1ccc(N/N=C/c2ccc(-c3ccc(Br)cc3)o2)cc1	-74	19	33*	7	11	-1	-3
CC(C)c1ccc(C(c2c(O)c3ccccc3oc2=O)c2c(O)c3ccccc3oc2=O)cc1	x	2	37*	x	-3	x	-7
Cc1cc(C(=O)N/N=C2\CC(=O)c3ccccc32)c(C)n1-c1ccccc1	12	6	30*	18	0	-4	-5
COc1cc(C(=O)NCC2CCCCC2)ccc1OCc1c(C)noc1C	x	-5	7	x	-5	x	x
Cn1c2ccccc2c2cc(/C=N/NC(=O)c3cc(O)ccc3O)ccc21	-3	15	51*	19	5	3	64*
O=C(COC(=O)c1ccc([N+](=O)[O-])s1)Nc1cccc(S(=O)(=O)NC2=NCCCCC2)c1	-4	9	58*	2	4	7	35*
CN(C)c1ccc(C=c2c3ccccc3n3c2c2ccccc2[n+]3C)cc1	x	24	0	x	-1	x	x
CCn1ccc(C(=O)Nc2ccc3c(c2)CCC3)n1	0	9	x	-6	0	-8	x
O=C1SCCN1N=Cc1ccc([N+](=O)[O-])o1	x	22	32*	x	0	x	-1
CCN1/C(=C/C=C/c2oc3ccc(-c4ccccc4)cc3[n+]2CC)Oc2ccc(-c3ccccc3)cc21	-8	12	37*	6	-19	-165	18
COC1=CC(=Cc2c(N)n3nc(CC(=O)N4CCCCC4)sc3nc2=O)C=C(OC)C1=O	-2	15	34*	11	-1	4	4
CCN1CCN(CCCNC(=O)c2cn(CCOC)c(=O)c3c2c2ccccc2n3C)CC1	1	11	x	-8	24	6	x

Assay outcomes from PubChem BioAssay.
